Results with a measured potency or affinity are listed apart.
target: Golgi-associated PDZ and coiled-coil motif-containing protein (Homo sapiens) (UniProt Q9HD26); assay: potency against CAL PDZ-peptide interaction – biochemical, fluorescence polarization, Cerulean-tagged CAL PDZ, cherry-picks, dose response (AID 504773); conditions: CAL PDZ-peptide binding, 1 h; series mostly up to 50 µM; activity change, negative = inhibition: at the top concentration;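 note: 0% = DMSO neutral wells and -100% = excess unlabeled competitor peptide wells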

Activity change, negative = inhibition, inactive:
O=C(NC1(C(F)(F)F)NC(=O)N(C2CCCCC2)C1=O)C1CC1 (stereo not drawn) -4.96%
O=C1OC2(CCCCC2)OC(=O)C1=CNc1nc2ccccc2s1 6.24%
NC(=O)c1cc2ccccc2o/c1=N\NC(=O)c1ccncc1 -26.7%
CCOc1ccc(C(=O)NC2CC3CCCC(C2)N3Cc2ccccc2)cc1 (stereo not drawn) -24.1%
CC1CCCN(C(=O)Cc2cccc3ccccc23)C1 (stereo not drawn) 9.32%
Cc1sc2ncn(CC(=O)NCCCC(=O)N3CCN(Cc4ccc5c(c4)OCO5)CC3)c(=O)c2c1C -11.6%
Cn1nc(C(=O)N2CCCc3ccccc32)c2ccccc2c1=O -9.28%
Cc1c(C(=O)OCC(=O)NC(=O)NC2CCCCC2)cccc1[N+](=O)[O-] 9.38%
O=C(CCc1nc(-c2ccc(Cl)cc2)no1)NC1CCCCC1 8.13%
CS(=O)(=O)c1ccc2nc(NC(=O)CN3C(=O)C4CC=CCC4C3=O)sc2c1 (stereo not drawn) 7.85%
CCOC(=O)C1(CCOc2ccccc2)CCN(CC(O)CO)CC1 (stereo not drawn) -21.3%
Cc1ccc(C(=O)NC(=S)N2CCN(c3cc(C)ccc3C)CC2)cc1 -8.14%
Cc1ccc(S(=O)(=O)N2CCN(C(=O)N(C)C)CC2)cc1 31.8%
CCc1noc(C)c1C(=O)N1CCCC(CCC(=O)NCc2ccc(F)c(F)c2)C1 (stereo not drawn) 0.002%
COc1ccc(CC(=O)NNC(=O)CCc2ccccc2)cc1OC -5.54%
Cc1nn(C)c(C)c1S(=O)(=O)N1CCC(CO)(CC2CCCCO2)CC1 (stereo not drawn) -8.34%
CN(C)c1ccc(P(=O)(OC2CCCCC2)C(O)c2cccnc2)cc1 (stereo not drawn) -21.2%
O=C(Nc1ccc(Cl)cc1)c1ccc(CN2CCc3ccccc3C2)cc1 -19.8%
